From PubChem
This is a sample that favours compounds with a hit; in the whole collection about 0.58% have one here.
Epigenetic reg: regulators of epigenetic silencing causing reporter derepression in mouse cells. murine LDR cells, GFP reporter derepression, 30 h. Potency, µM (titrated, usually from 53.9 µM), for inactives: at the highest dose GFP activation, hits mostly activators. actives 0.2% (n = 280,000). AID 1865; note: potency is the fitted concentration of half-maximal effect; % of control where 0% means no effect; nearly all actives have a fitted effect of over 60% in size
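Murine LDR cells carrying a silenced, genomically integrated CMV-driven GFP reporter were exposed to compound for 30 hours at 37 C. After PBS washes, GFP-positive cells (20–120 um objects) were counted by laser-scanning microplate cytometry.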
PINK1 expr mod: PINK1 expression modulation; PINK1 immunofluorescence, high-content cytometry, 24 h; Potency, µM (top dose mostly 76.6 µM), for inactives: at the top dose activation (PINK1 increase), most hits filed as activators; actives 0.2% (n = 410,000); AID 624263; active = well fitted activation curve with a large enough effect; inconclusive = small, poorly fitted or top-dose-only effect; cell line not stated here; note: potency is the fitted concentration of half-maximal effect; % of control where 0% means no effect; nearly all actives have a fitted effect of over 65% in size
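Measures PINK1 amount and localization on or inside mitochondria by immunofluorescence. Stable cells get compounds at 5 concentrations for 24 hours before fixation and staining; CCCP controls included.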
PKM2 act: increases activity of human pyruvate kinase M2 | P14618 | purified PKM2, Kinase-Glo ATP luminescence, activation; response scale: 0% is enzyme alone, no compound | Potency, µM (titrated, usually from 57.5 µM), inactives show at the top dose activation, hits mostly activators | actives 0.34% (n = 260,000) | AID 1631; note: potency is the fitted concentration of half-maximal effect; % is set by controls: 0 for no effect and ±100 for the full control effect; nearly all actives have a fitted effect of over 55% in size
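Purified hPK-M2 (>95% pure) converted ADP (0.1 mM final) to ATP with 0.5 mM PEP in 50 mM imidazole pH7.2, KCl, MgCl2, Tween 20, BSA; 1 h at room temperature. ATP detected by Kinase-Glo luminescence.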
B2AR arrestin: beta2AR (human) beta-arrestin recruitment activity; P07550; Potency, µM (titrated, usually from 46.1 µM), without a hit: top-dose activation, most hits filed as activators; actives 0.02% (n = 330,000); AID 492947; beta-arrestin recruitment to beta2AR, cell-based reporter;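 note: potency is the fitted concentration of half-maximal effect; 0% = DMSO controls and full agonism = EC100 isoproterenol or metaproterenol; nearly all actives have a fitted effect of over 65% in size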
Target sequence (P07550 whole entry, looked up): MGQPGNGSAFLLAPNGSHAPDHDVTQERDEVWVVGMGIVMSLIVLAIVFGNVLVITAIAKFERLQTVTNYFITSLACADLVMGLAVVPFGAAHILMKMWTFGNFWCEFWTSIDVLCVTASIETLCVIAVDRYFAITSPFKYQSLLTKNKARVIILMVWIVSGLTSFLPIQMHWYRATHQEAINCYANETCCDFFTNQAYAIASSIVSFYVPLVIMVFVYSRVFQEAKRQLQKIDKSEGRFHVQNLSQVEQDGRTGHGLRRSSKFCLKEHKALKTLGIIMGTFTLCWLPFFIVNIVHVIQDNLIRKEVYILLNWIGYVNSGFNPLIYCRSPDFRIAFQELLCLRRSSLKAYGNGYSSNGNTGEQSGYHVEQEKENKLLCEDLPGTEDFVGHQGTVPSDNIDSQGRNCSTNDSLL
IL2 activator: activators of IL-2. IL-2 activation reporter assay, cell-based qHTS; stimulated with anti-CD3/CD4/CD28 beads; in transgenic mouse T cells. activation, % (series mostly up to about 46 µM). actives 0.065% (n = 360,000). AID 652025; in the data active = activation above about 50%; inconclusive = mostly about 30% to 49%; note: 0% is about no effect
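Unstimulated transgenic mouse T cells; 60-min compound exposure; bead-based TCR/CD4/CD28 stimulation; 18 h culture, 37 degrees C; dual fluorescence (EGFP, DsRed) plate cytometry.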
* marks the source's active call; other numbers are inactive results; ? = inconclusive; . = no result given; [ ] = dose if it differs, or a comment. Unless noted, calls come from the whole dose curve; as a rule, active = well fitted curve in the direction sought with a large enough effect; inconclusive = small, poorly fitted or top-dose-only effect, or another doubt; inactive = no such curve, though single readings can be large; an effect the other way counts as inactive or inconclusive.

SMILES	Epigenetic reg	PINK1 expr mod	PKM2 act	B2AR arrestin	IL2 activator
O=C(Nc1cccc(NC(=O)c2ccco2)c1)c1ccc2c(c1)OCCO2	-3.3%	3.5%	-5.0%	-0.8%	-1.4
Cc1ccccc1N(C)S(=O)(=O)c1nnc(NC(=O)C(C)C)s1	22.4µM*	1.1%	.	.	.
COc1ccc(-c2cc(C)cc3c2OC(CNC(=O)/C=C/c2ccncc2)C3)nn1 (centres undefined)	.	1.0%	.	.	.
CCCN(CCC)c1ccc(/C=C/c2sc3ccccc3[n+]2CCCCI)cc1	.	14.1µM*	.	.	.
O=S(=O)(Nc1ccc(Cl)cc1)c1ccc2c(c1)CCO2	-1.0%	2.4%	17.8µM*	-0.7%	-3.0
CS(=O)(=O)c1ccc(-c2ccc3c(c2)CC(CNC(=O)C2(N4CCOCC4)CCCCC2)O3)cc1 (centres undefined)	.	-0.4%	.	.	.
O=S1(=O)CCN(Cc2ccccc2C(F)(F)F)CC1	-0.3%	0.4%	-3.7%	-0.1%	-1.0
COc1cc(=O)n2c(c1C(=O)N(C)Cc1ccsc1)CCN(Cc1cnn(C)c1C)CC2	.	1.8%	.	.	.
COc1ccc(-c2nc3cnc(Nc4cccc(OC)c4)nc3n(C[C@H]3CCCO3)c2=O)cc1	.	25.1µM*	.	.	.
COc1cccc(CN(C)C(=O)c2cnn(-c3ncc4c(n3)-c3ccccc3CCC4)c2C)c1	.	0.2%	.	.	.
COc1ccc(CNC(=O)c2ccc(Cn3nc(C)c([N+](=O)[O-])c3C)o2)cc1	4.47µM*	-1.3%	-1.9%	3.6%	-3.7
CCOc1ccc(NC(=O)/C=C/c2ccccc2)c([N+](=O)[O-])c1	?	?	-13.2%	-0.3%	3.1
CC(=O)N1CCc2cc(S(=O)(=O)N3CCc4ccccc43)ccc21	.	10.1%	20.7%	0.2%	-3.2
COc1ccc(/C=C2\SC(=S)N(CCCC(=O)N3CCN(C)CC3)C2=O)cc1OC	.	-2.5%	.	.	0.2
Cc1ccccc1C(=O)Nc1nc(-c2ccc(Br)cc2)ns1	1.1%	25.1µM*	.	.	.
COc1ccccc1C1CN(CCNC(=O)c2ccccc2Cl)Cc2ccccc2O1 (centres undefined)	.	-0.5%	.	.	.
CN1/C(=C\C=C2/C(=O)Oc3ccccc3C2=O)C(C)(C)c2ccccc21	14.1µM*	12.6µM*	-9.7%	-0.2%	80.4*
COC(=O)c1ccccc1COn1c(=O)c[n+]([O-])c2ccccc21	?	-1.3%	1.5%	-0.2%	2.8
O=[N+]([O-])c1ccc(NCCCNS(=O)(=O)c2ccc(Cl)cc2)c(Cl)c1	-1.1%	-0.6%	14.1µM*	0.1%	-3.9
CCc1noc(C)c1C(=O)N1CCOc2ccc(CN3CCCC(C(=O)c4cccnc4)C3)cc2C1 (centres undefined)	.	-0.6%	.	.	.
CCC(=O)Nc1ccc(NC(=O)c2ccco2)c(OC)c1	0.0%	-0.1%	0.0%	-0.1%	0.1
O=C1S/C(=C\c2ccc(N3CCOCC3)o2)C(=O)N1c1ccccc1	14.1µM*	?	7.2%	0.0%	0.1
Cn1c(=O)n(C)c2cc(NC(=O)c3ccccc3[N+](=O)[O-])c(Br)cc21	-1.3%	0.6%	7.94µM*	-0.1%	0.3
COc1ccc2nc(/N=C(\N)NC(=O)C(C)(C)C)nc(C)c2c1	-1.1%	1.8%	11.2%	0.2%	-0.2
CCN(CC)C(=O)[C@H]1C[C@H](CC(=O)NCC23CC4CC(CC(C4)C2)C3)C(=O)N2CCc3c([nH]c4ccc(Cl)cc34)[C@]12C	.	?	.	-0.3%	-0.8
SMILES	Epigenetic reg	PINK1 expr mod	PKM2 act	B2AR arrestin	IL2 activator
Cc1ccc([N+](=O)[O-])c(OCCn2cnc3ccccc32)c1	0.0%	3.8%	8.91µM*	-0.1%	-3.3
CCOCc1cc(CN2CCN(c3cccc(Cl)c3)CC2)c(O)c2ncccc12	3.55µM*	1.6%	.	.	.
Cc1cccc(Oc2nc3c(C)cccn3c(=O)c2/C=C(\C#N)c2nc3ccccc3[nH]2)c1	7.08µM*	8.1%	.	.	.
C/C=C\C=C/C(=O)Nc1cccc(C2=NOC3(C2)C[C@H](C(N)=O)N(C(=O)CC)C3)c1 (some centres undefined)	0.1%	?	12.6µM*	0.2%	-1.2
Cc1cccc(-c2cnc(C)nc2C2CCCN(C(=O)c3cccc(Cn4cccn4)c3)C2)c1 (centres undefined)	.	0.7%	.	.	.
CCOC(=O)c1cnc(-n2nc(C)cc2C)nc1NC	-1.8%	-0.1%[38.3 µM]	-0.3%	17.8µM*	-2.6
Cc1csc(NC(=O)c2ccccc2O)n1	-0.7%	6.3%	-21.4%	-0.6%	0.0
CCOc1ccc(-c2c(C#N)c(N)nc3sc(C(=O)c4ccccc4)c(N)c23)cc1	8.6%	18.6%	-12.5%	0.0%	124.7*
CCN1/C(=C/c2ccc3cccc(C)c3[n+]2CC)Sc2ccccc21	?	3.98µM*	-77.4%	-0.5%	54.0*
N#C/C(=C(/O)c1ccc(F)cc1)c1nc2ccccc2s1	3.9%	15.8µM*	-0.7%	-0.1%	-0.3
COc1ccc(/C=N/Nc2snc(SC)c2C#N)cc1OC	-1.1%	1.0%	-13.7%	-0.6%	-0.6
COc1ccc(-c2c3c(nc4sc(C(=O)Nc5ccc(Cl)cc5)c(N)c24)CC(C)(C)CC3=O)cc1	-0.1%	2.5%	.	.	.
Cc1c(/C=N/NC(=O)c2ccccc2O)c2ccccn2c1C(=O)c1ccc(F)cc1	-2.0%	28.2µM*	-7.3%	-0.6%	-3.4
CC(C)(C)OC(=O)NCCCCCc1nnc(SCC(=O)Nc2cccc(Cl)c2)o1	0.2%	0.3%	25.1µM*	0.4%	1.3
Cc1ccc(NC(C(=O)c2ccccc2)c2ccccc2)cc1 (centres undefined)	.	35.5µM*	.	.	-0.1
COCc1c(C(=O)N2CCN(C3CCCC3)CC2)cnn1-c1nccc(-c2cccs2)n1	.	-0.2%	.	.	.
O=C(CCN1C(=O)/C(=C/c2ccc(Cl)cc2)SC1=S)Nc1cccnc1	.	3.3%	15.6%	-0.2%	-0.7
Cc1sc2ncnc(N=Nc3c(O)[nH]c4ccccc34)c2c1C	?	?	-9.1%	7.9%	12.5
Cn1c(SCC(=O)N/N=C/C=C/c2ccco2)nc2ccccc21	3.4%	-1.4%	-7.2%	18.4µM*	0.2
CCCCn1c(=O)[nH]c(=O)c2c1nc(-c1ccc(-c3ccccc3Br)o1)n2CCOC	11.3%	10.3%	?	0.0%	-0.3
CC(=O)c1sc(NC(=O)c2ccc(Br)o2)nc1C	.	-0.5%	-34.6%	-0.3%	-0.7
CCc1nc(SCC(=O)Nc2ccc(OC)cc2[N+](=O)[O-])n[nH]1	15.5%	0.2%	25.1µM*	0.2%	1.7
O=C1N(Cc2ccc(F)cc2)CCN1c1ccc(F)cc1	-3.6%	0.9%	-0.4%	-0.5%	-1.9
CC(=O)Oc1ccc(S(=O)(=O)c2ccc(OC(C)=O)cc2)cc1	0.2%	0.8%	14.1µM*	-0.2%	4.3
CCSc1ncc(Cl)c(C(=O)Nc2sc3c(c2C(=O)NCCCOC)CCCC3)n1	3.55µM*	2.5%	.	.	.
O=[N+]([O-])c1ccc(O)c(/C=N\N=C2c3ccccc3-c3ccccc32)c1	-1.1%	10µM*	-1.2%	0.0%	-0.4
